Here are results for 13 compounds from PubChem BioAssay (NCATS).

Experiment [1] in a line: qHTS assay for measurement of the activity of small molecule inhibitors on Zika virus induced Caspase-3 activity in human iPSC derived neural progenitor cells (hNPCs) (AID 1224857). Note: % of control where 0% means no effect; nearly all actives have a fitted effect of over 65% in size. The settings on record: hNPCs ZIKV-induced caspase-3/7, Caspase-Glo luminescence, 6 h; series mostly up to 45.7 µM. The method, boiled down: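 Values are percent inhibition of virus-induced caspase-3/7 signal, scaled between uninfected cells and ZIKV-infected cells. Infection used 2 FFU/cell for 6 h after 1 h compound exposure.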
A general note: In qHTS, concentration-response curves come from the screen itself.

Experiment [2] deals with T1, Hexokinase-4 (Homo sapiens) + Glucokinase regulatory protein (Homo sapiens) (UniProt P35557+Q14397). As to the kind of experiment: qHTS assay for inhibitors of recombinant human GCK-GKRP interaction: Diaphorase-coupled assay (AID 743205). The settings on record: G6PDH/diaphorase resorufin fluorescence; series mostly up to 57.5 µM. The method in brief:
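Signal derives from resorufin generated by diaphorase, linked to GCK turnover of glucose (5 mM) and ATP (0.4 mM). Enzyme complex was added after a 20-minute compound preincubation and monitored for 30 minutes.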

For experiment [3], the target named is T1, Hexokinase-4 (Homo sapiens) + Glucokinase regulatory protein (Homo sapiens). As to the kind of experiment: qHTS assay for inhibitors of recombinant human GCK-GKRP interaction: ADP-Glo assay (AID 743206).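 Note: plate controls were DMSO plus enzyme for no effect and no enzyme for full effect.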 The settings on record: ADP-Glo luminescence, 60 min, 0% = vehicle-only wells with enzyme present; series mostly up to 76.9 µM. The method, boiled down: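 GST-GCK and FLAG-GKRP (15 nM each in the dispensed mix, with 2 uM S6P) react with 0.4 mM ATP and 5 mM glucose (final) in Hepes pH 7.6 for 60 min at room temperature. ADP is measured by ADP-Glo luminescence.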

Experiment [4] has the same target. Briefly: qHTS assay for inhibitors of recombinant human GCK-GKRP interaction: HTRF assay (AID 743207).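 Note: 0% = DMSO with GCK present and -100% = DMSO wells lacking GCK.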 The note with it: recombinant GCK-GKRP HTRF binding, 60 min, with sorbitol-6-phosphate; series mostly up to 57.5 µM. The method in brief:
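Titration screening format: recombinant GST-GCK and FLAG-GKRP at 5 nM, S6P at 2 uM, labelled anti-tag antibodies, 60 min at RT, dual-wavelength HTRF readout.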

The nature of experiment [5]: qHTS Assay for Identifying Gametocytocidal Compounds (AID 743244).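 For max response: % is set by controls: 0 for no effect and ±100 for the full control effect; actives lower the fluorescent signal which means gametocytes are killed.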 Note: potency is the fitted concentration of half-maximal effect. The note with it: P. falciparum 3D7 stage III-V gametocytes, alamarBlue, 72 h; max response: stronger effect = lower value. The method, boiled down:
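Stage III–V gametocytes of P. falciparum 3D7 were seeded at 20,000 cells/well onto pre-dispensed compounds. After 72 h, 37 °C, 5% CO2, alamarBlue was added for another 24 h.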

A short description of experiment [6]: qHTS profiling of the MIPE4 collection as inhibitors of Plasmodium falciparum (3D7) proliferation (AID 743344; call rule not given here;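 note: scaled between DMSO vehicle wells and 0.29 µM artemisinin as full inhibition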). The settings on record: P. falciparum 3D7 in erythrocytes, SYBR Green DNA fluorescence, 72 h; at 28.5 µM (top of the series) unless noted. The method in brief:
(§1)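 Erythrocytes infected with P. falciparum (0.3% parasitemia, 2.5% hematocrit) incubated with compounds 72 h at 37 C, 5% CO2. Lysis with saponin/Triton buffer containing SYBR Green I, overnight at room temperature in the dark; DNA fluorescence (485/535 nm) normalised to 0.29 uM artemisinin and DMSO.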

A short description of experiment [7]: qHTS profiling of the MIPE4 collection as inhibitors of Plasmodium falciparum (DD2) proliferation (AID 743345; call rule not given here). The settings on record: P. falciparum Dd2 in erythrocytes, SYBR Green DNA, 72 h; at 28.5 µM (top of the series) unless noted. The method in brief:
as §1

Experiment [8] can be described thus: qHTS profiling of the MIPE4 collection as inhibitors of Plasmodium falciparum (DD2) proliferation (Rep 2) (AID 743346; call rule not given here). The note with it: P. falciparum Dd2 in erythrocytes, SYBR Green DNA, 72 h; at 28.5 µM (top of the series) unless noted. The method, boiled down: as §1
The nature of experiment [9]: qHTS profiling of the MIPE4 collection as inhibitors of Plasmodium falciparum (HB3) proliferation (AID 743347; call rule not given here;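 note: plate controls were DMSO vehicle wells for no effect and artemisinin wells for full effect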). The settings on record: P. falciparum HB3 in erythrocytes, SYBR Green DNA, 72 h; at 28.5 µM (top of the series) unless noted. The method in brief:
as §1

Experiment [10] can be described thus: High-throughput drug toxicity screening in the BPDCN cell line Cal-1 (AID 1224825; call rule not given here). The settings on record: Cal-1 BPDCN cell viability, qHTS; at 45.8 µM (top of the series) unless noted. The method, boiled down: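 Cal-1 cells, 500 per well in phenol-red-free RPMI with 10% FBS, exposed to compounds for 48 hours at 37C, 5% CO2. Viability read by CellTiter-Glo luminescence; percent activity normalized to DMSO (100%) and 9.2 uM bortezomib final (0%).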

The nature of experiment [11]: qHTS assay for measurement of the activity of small molecule inhibitors on Zika virus induced Caspase-3 activity in human astrocytoma cells (AID 1224859).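 Note: plate controls were ZIKV-infected untreated cells for no effect and uninfected cells for full effect.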 The settings on record: SNB-19 ZIKV-induced caspase-3/7, luminescence, 6 h; series mostly up to 45.7 µM. The method in brief: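 Compound added 1 h pre-infection; ZIKV 2 FFU/cell on SNB-19 cells, 6 h, 37 C/5% CO2. Caspase-Glo 3/7 luminescence; values as % inhibition of ZIKV-induced caspase activity.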

The nature of experiment [12]: qHTS assay for small molecule antagonists of the retinoid-related orphan receptor gamma (ROR-gamma) signaling pathway - cell viability counter screen (AID 720652; active = well fitted curve in the direction sought with a large enough effect in the repeat runs; an effect the other way counts as inactive or inconclusive;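 note: CHO reporter cells with doxycycline-induced ROR-gamma expression; compound exposure lasted 16 hr before ATP read; % is set by controls: 0 for no effect and ±100 for the full control effect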). The note with it: RORgamma reporter cell line viability counter screen; series mostly up to 92.2 µM. The method, boiled down:
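Counter screen in CHO cells carrying TET-inducible ROR-gamma and an ROR response element-luciferase reporter; cells plated 5 hr, compound pinned, doxycycline added, then 16 hr at 37 C. Viability read as intracellular ATP by CellTiter-Glo luminescence.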

The nature of experiment [13]: qHTS assay for small molecule agonists of the antioxidant response element (ARE) signaling pathway measured by Nrf2-dependant transcriptional activity - cell viability counter screen (AID 720653; active = well fitted curve in the direction sought with a large enough effect in the repeat runs; an effect the other way counts as inactive or inconclusive; note: % is set by controls: 0 for no effect and ±100 for the full control effect). The settings on record: ARE-bla HepG2 viability, CellTiter-Glo ATP luminescence, 16 h; max response: stronger effect = lower value. The method, boiled down: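 ARE-bla HepG2 cells treated with compounds for 16 h at 37C; this counter screen measures viability as intracellular ATP by CellTiter-Glo luminescence after 30 min at room temperature.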

The nature of experiment [14]: qHTS assay for cell viability of HEK293 cells (AID 743288). Note: % is set by controls: 0 for no effect and ±100 for the full control effect; nearly all actives have a fitted effect of over 50% in size. The note with it: ATP luminescence (CellTiter-Glo), 18 h; max response: stronger effect = lower value. The method in brief: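 Luminescent ATP quantitation served as the viability read-out. Cells (parental HEK293, 2,000/well) received compounds after at least 5 h at 37 C and were exposed for 18 h before a 30 min room-temperature reagent step.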

The nature of experiment [15]: qHTS assay for cell viability of the p53RE-bla HCT-116 cell line (AID 743292). Note: % is set by controls: 0 for no effect and ±100 for the full control effect; nearly all actives have a fitted effect of over 55% in size. The settings on record: p53RE-bla HCT-116 viability, ATP luminescence, 16 h; series mostly up to 95 µM. The method in brief: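 ATP-based luminescent viability (CellTiter-Glo, 30 min RT) after 16 h compound treatment at 37 C of p53RE-bla HCT-116 cells, seeded at 4,000 cells/well and rested 5 h before dosing.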

“And” between values parts separate entries of the source, which are not always exact repeats. Identical values can stand only once. Inconclusive results are not listed. Some structures have more than one record in an assay (separate samples or runs), and their calls can disagree. The source made the active and inactive calls. Unless noted, calls come from the whole dose curve; as a rule, active = well fitted curve in the direction sought with a large enough effect; inconclusive = small, poorly fitted or top-dose-only effect, or another doubt; inactive = no such curve, though single readings can be large; an effect the other way counts as inactive or inconclusive.

T1 sequence (P35557 whole entry, looked up): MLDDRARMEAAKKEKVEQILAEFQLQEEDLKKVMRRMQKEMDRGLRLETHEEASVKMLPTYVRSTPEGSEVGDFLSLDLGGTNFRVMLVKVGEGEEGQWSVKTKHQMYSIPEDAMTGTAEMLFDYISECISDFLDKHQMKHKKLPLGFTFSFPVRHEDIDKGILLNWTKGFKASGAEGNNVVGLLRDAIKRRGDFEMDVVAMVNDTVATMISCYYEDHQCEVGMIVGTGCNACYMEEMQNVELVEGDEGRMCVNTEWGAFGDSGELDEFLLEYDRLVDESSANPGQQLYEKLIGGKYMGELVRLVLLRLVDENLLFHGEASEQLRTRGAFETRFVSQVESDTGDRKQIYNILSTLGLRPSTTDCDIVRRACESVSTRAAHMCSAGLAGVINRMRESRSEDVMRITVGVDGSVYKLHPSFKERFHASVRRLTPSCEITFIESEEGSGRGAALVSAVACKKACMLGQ
T1 sequence (Q14397 whole entry, looked up): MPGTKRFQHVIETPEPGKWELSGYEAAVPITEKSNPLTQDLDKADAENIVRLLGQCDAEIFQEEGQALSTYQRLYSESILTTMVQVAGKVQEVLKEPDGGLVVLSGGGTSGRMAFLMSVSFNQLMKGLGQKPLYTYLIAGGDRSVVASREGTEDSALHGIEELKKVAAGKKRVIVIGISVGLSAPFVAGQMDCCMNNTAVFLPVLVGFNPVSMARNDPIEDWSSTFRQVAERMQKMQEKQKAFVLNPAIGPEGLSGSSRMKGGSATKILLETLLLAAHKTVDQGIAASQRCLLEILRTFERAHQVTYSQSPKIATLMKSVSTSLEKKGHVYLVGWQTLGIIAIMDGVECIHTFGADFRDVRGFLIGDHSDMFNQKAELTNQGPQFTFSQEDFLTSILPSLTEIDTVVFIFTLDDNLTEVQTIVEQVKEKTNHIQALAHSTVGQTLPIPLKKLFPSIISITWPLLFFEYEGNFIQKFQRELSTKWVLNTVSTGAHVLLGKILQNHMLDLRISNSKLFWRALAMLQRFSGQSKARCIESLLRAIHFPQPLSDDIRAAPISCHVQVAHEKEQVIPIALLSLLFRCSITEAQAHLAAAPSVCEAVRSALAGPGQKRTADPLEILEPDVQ

As to `NC(=S)c1ccc[n+]([C@@H]2O[C@@H](COP(=O)([O-])OP(=O)(O)OC[C@H]3O[C@@H](n4cnc5c(N)ncnc54)[C@H](OP(=O)(O)O)C3O)C(O)C2O)c1` (some centres not stated), the Potency result in [1] was “inactive”.

Consider `CCN(CC)CCOC(=O)c1ccc(N)cc1`, for which the result in experiment [2], in [3] and in [4] was inactive. Moreover, the max response in experiment [5] was 17.2% (inactive) and 7.74% (inactive). In addition, in [1], the Potency entry was “inactive”.

`O=c1cc(-c2ccccc2)oc2cc(O)c(O)c(O)c12` yielded a parasite growth, % of DMSO control in [6] of 7.41%. Besides, the parasite growth remaining, % of DMSO control (lower = more inhibition) in experiment [7] came out at 24.2%. In experiment [8], this compound gave a parasite growth, % of control (lower = inhibition) of 28.3%. The growth, % of control in experiment [9] came to 6.52%. The compound further displayed a viability (% of control) in experiment [10] of 91.7%. Moreover, the Potency result in experiment [11] is “inactive”.

As for `O=C(O)Cc1cccc2ccccc12`, the Potency result in [12], in [15] and in experiment [1] was “inactive” throughout. Moreover, the max response in experiment [13] is -3.63% (inactive) and 1.79% (inactive); in experiment [5] it was 19.3% (inactive) and -5.56% (inactive); in [14] it was 1.25% (inactive) and 0.847% (inactive).

On to `CC(=O)c1ccc(S(=O)(=O)NC(=O)NC2CCCCC2)cc1`, for which the Potency entry in [12], in experiment [15], in experiment [1] and in experiment [11] was “inactive” throughout. The max response in [13] is 2.45% (inactive) and -5.62% (inactive); in experiment [5], -4.23% (inactive) and -12.4% (inactive); in [14], 4.87% (inactive) and -10.8% (inactive). Also, the result in experiment [2], in experiment [3] and in [4] was inactive.

For `O=C1NCC2(CCN(CCc3ccccc3)CC2)O1`, the result in [2], in experiment [3] and in experiment [4] was inactive. Besides, the Potency entry in experiment [1] and in experiment [11] was “inactive” in each case.

As for `CC[C@]1(O)C[C@@H]2CN(CCc3c([nH]c4ccccc34)[C@@](C(=O)OC)(c3cc4c(cc3OC)N(C)[C@H]3[C@@](O)(C(=O)OC)[C@H](OC(C)=O)[C@]5(CC)C=CCN6CC[C@]43[C@@H]65)C2)C1`, in [5], the Potency is 15.8 µM (active) and the max response is -2.09% (inactive). Also, the Potency entry in experiment [1] is “inactive”.

`CC[C@@]1(O)C[C@H](O[C@H]2C[C@H](N(C)C)[C@H](O[C@H]3C[C@H](O)[C@H](O[C@H]4CCC(=O)[C@H](C)O4)[C@H](C)O3)[C@H](C)O2)c2c(cc3c(c2O)C(=O)c2c(O)cccc2C3=O)[C@@H]1C(=O)OC`: the parasite growth, % of DMSO control in [6] was determined as 3.31%. Further, the parasite growth remaining, % of DMSO control (lower = more inhibition) in experiment [7] worked out at 4.79%. The compound further gave a parasite growth, % of control (lower = inhibition) in [8] of 5.22%. Besides, in experiment [9], the growth, % of control came out at 2.06%. Also, the viability (% of control) in [10] amounted to 3.95%. Besides, in experiment [11], the Potency result was “inactive”.

Regarding `Clc1ccc(Cn2c(CN3CCCC3)nc3ccccc32)cc1`, the outcome in [2], in experiment [3] and in experiment [4] was inactive. For the same compound, in [1], the Potency result was “inactive”.

As for `NCCS`, the result in experiment [2], in experiment [3] and in experiment [4] was inactive. The max response in [5] was -3.42% (inactive) and 10.4% (inactive) and 19.2% (inactive). The Potency result in experiment [1] is “inactive”.

Turning to `CC(=O)CCCCn1c(=O)c2c(ncn2C)n(C)c1=O`, the result in experiment [2], in [3] and in [4] was inactive. The Potency entry in [1] and in [11] was “inactive” throughout.

For `O=C(O)CCC(C(=O)O)N1C(=O)c2ccccc2C1=O` (configuration not stated), in [1], the Potency result was “inactive”.

Regarding `CN(C)CCC(c1ccccc1)c1ccccn1` (configuration not stated), the Potency result in experiment [12], in [15], in experiment [1] and in [11] was “inactive” in each case. In addition, the max response in [13] is -6.47% (inactive); in experiment [5] it was 15.2% (inactive); in experiment [14] it was 2.94% (inactive). The outcome in experiment [2], in experiment [3] and in [4] was inactive.
